Results on 16 compounds are retold here after PubChem BioAssay (EPA / NIEHS).

The structures appear in SMILES notation. A structure can be active in one record and inactive in another. The source made the active and inactive calls. Rule for the calls: active = hit-call score of the fitted dose curve at least 0.9, where 1 is the maximum; inactive = score below 0.9.

Read-out in assay [1]: Interleukin 17F (IL17F), IL17F (gene 112744)
The assay is described as follows: BSK_BT_xIL17F: BioMAP Diversity Plus: BT Assay for Interleukin 17F (IL17F) Biomarker Activity (AID 2284243). The settings on record: primary human B cells with PBMC. In outline: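 B cell/PBMC co-culture (human primary), 24 h compound exposure; sIL-17F by Luminex xMAP; gain-of-signal fit vs DMSO baseline.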

Read-out in assay [2]: Actin alpha 1 (ACTA1), ACTA1 (gene 58)
The assay is described as follows: BSK_MyoF_ACTA1: BioMAP Diversity Plus: MyoF Assay for Actin alpha 1 (ACTA1) Biomarker Activity (AID 2284244). The settings on record: primary human lung fibroblasts. In outline:
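MyoF fibroblast system (human lung); a-SMA quantified via ELISA at 24 h; DMSO-normalised, gain-of-signal endpoint.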

Read-out in assay [3]: Interleukin 2 (IL2), IL2 (gene 3558)
The assay is described as follows: BSK_BT_xIL2: BioMAP Diversity Plus: BT Assay for Interleukin 2 (IL2) Biomarker Activity (AID 2284245). The settings on record: primary human B cells with PBMC. In outline:
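Co-cultures of primary human B cells and PBMC are treated with chemical and sampled at 24 h. IL-2 secretion is quantified by Luminex xMAP, with DMSO-treated wells as baseline.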

Read-out in assay [4]: Basic fibroblast growth factor (bFGF), FGF2 (gene 2247)
The assay is described as follows: BSK_MyoF_bFGF: BioMAP Diversity Plus: MyoF Assay for Basic fibroblast growth factor (bFGF) Biomarker Activity (AID 2284246). The settings on record: primary human lung fibroblasts. In outline: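 Fibroblasts from human lung, 24 h dosing. bFGF by ELISA; gain of signal over DMSO.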

Read-out in assay [5]: Collagen IV, COL4A1 (gene 1282)
The assay is described as follows: BSK_MyoF_CollagenIV: BioMAP Diversity Plus: MyoF Assay for Collagen IV Biomarker Activity (AID 2284247). Conditions: primary human lung fibroblasts. In outline: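 Lung fibroblasts (human primary) treated with chemicals were assayed after 24 h for Collagen IV using an ELISA, with DMSO serving as negative control and baseline for a positive-direction fit.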

Read-out in assay [6]: Monokine induced gamma interferon (MIG), CXCL9 (gene 4283)
The assay is described as follows: BSK_KF3CT_MIG: BioMAP Diversity Plus: KF3CT Assay for Monokine induced gamma interferon (MIG) Biomarker Activity (AID 2284248). The settings on record: primary human keratinocytes with fibroblasts. In outline:
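Human keratinocyte plus foreskin fibroblast primary co-culture dosed with test chemical for 24 h; MIG level measured by ELISA and fitted in the positive direction against DMSO as baseline.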

Read-out in assay [7]: Vascular cell adhesion molecule 1 (VCAM1), VCAM1 (gene 7412)
The assay is described as follows: BSK_BF4T_VCAM1: BioMAP Diversity Plus: BF4T Assay for Vascular cell adhesion molecule 1 (VCAM1) Biomarker Activity (AID 2284249). Conditions: primary human bronchial epithelial cells with fibroblasts. In outline: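 Cell-surface VCAM-1 quantified by ELISA after 24 h chemical exposure of human bronchial epithelial/dermal fibroblast co-cultures, with SRB staining in parallel wells for cytotoxicity; DMSO baseline, positive-direction fitting.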

Read-out in assay [8]: Collagen I, COL1A1 (gene 1277)
The assay is described as follows: BSK_hDFCGF_CollagenI: BioMAP Diversity Plus: hDFCGF Assay for Collagen I Biomarker Activity (AID 2284250). Conditions: primary human foreskin fibroblasts. In outline: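 Readout: Collagen I by ELISA after 24 h compound treatment of primary human foreskin fibroblasts. Endpoint analysed for increases relative to DMSO; total protein by SRB in parallel wells flagged cytotoxicity.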

Read-out in assay [9]: Interferon-inducible T-cell alpha chemoattractant (ITAC), CXCL11 (gene 6373)
The assay is described as follows: BSK_hDFCGF_ITAC: BioMAP Diversity Plus: hDFCGF Assay for Interferon-inducible T-cell alpha chemoattractant (ITAC) Biomarker Activity (AID 2284251). Conditions: primary human foreskin fibroblasts. In outline:
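I-TAC levels were read by ELISA on human dermal foreskin fibroblast primary cultures 24 h after dosing, analysed against DMSO in the positive direction. Cytotoxicity was assessed alongside by sulforhodamine B total-protein staining.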

Read-out in assay [10]: Plasminogen activator inhibitor-1 (PAI1), SERPINE1 (gene 5054)
The assay is described as follows: BSK_KF3CT_PAI1: BioMAP Diversity Plus: KF3CT Assay for Plasminogen activator inhibitor-1 (PAI1) Biomarker Activity (AID 2284252). The settings on record: primary human keratinocytes with fibroblasts. In outline: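 In this co-culture of primary human keratinocytes and foreskin fibroblasts, PAI-1 was measured by ELISA at 24 h and fitted upward from DMSO.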

For `FC(F)(F)C(F)(F)C(F)(F)C(F)(F)C(F)(F)C(F)(F)C(F)(F)C(F)(F)CCS`, the outcome in [1], in assay [2], in assay [3], in assay [4], in assay [5] and in assay [6] was inactive. In addition, the result in [7], in assay [8], in assay [9] and in assay [10] was inactive.

`CCCCCCCCC(F)(F)C(F)(F)C(F)(F)C(F)(F)C(F)(F)C(F)(F)F`: the result in assay [1], in [2], in assay [3], in assay [4], in assay [5] and in assay [6] was inactive. Also, the result in assay [7], in assay [8], in assay [9] and in [10] was inactive.

As to `FC(F)(F)C(F)(F)C(F)(F)N(C(F)(F)C(F)(F)C(F)(F)F)C(F)(F)C(F)(F)C(F)(F)F`, the outcome in assay [1], in assay [2], in [3], in [4], in [5] and in [6] was inactive. The result in assay [7], in assay [8], in [9] and in [10] was inactive.

With `O=C(O)C(F)(F)C(F)(F)C(F)(F)F`, the result in [1], in assay [2], in [3], in assay [4], in [5] and in assay [6] was inactive. The outcome in [7], in assay [8], in assay [9] and in [10] was inactive.

The term AC50 denotes the concentration at which the activity in the assay is half-maximal. For `FC(F)(F)C(F)(F)C(F)(F)CI`, the outcome in assay [1], in assay [2], in [3], in [4], in assay [5] and in assay [6] was inactive. The outcome in assay [7], in assay [8], in assay [9] and in assay [10] was inactive. For the same compound, in assay [9], the AC50 is 0.22 µM (active).

For `O=C(O)C(F)(F)C(F)(F)C(F)(F)C(F)(F)F`, the outcome in assay [1], in assay [2], in assay [3], in [4], in assay [5] and in assay [6] was inactive. In addition, the result in assay [7], in assay [8], in assay [9] and in [10] was inactive.

In the case of `O=S(=O)(OCC(F)F)C(F)(F)F`, the outcome in assay [1], in assay [2], in assay [3], in assay [4], in [5] and in assay [6] was inactive. The outcome in [7], in assay [8], in [9] and in assay [10] was inactive. In addition, in assay [10], the AC50 is 0.324 µM (active).

As for `CCCCCCC(C)OC(=O)CCCCC(=O)OC(C)CCCCCC` (configuration not stated), the outcome in [1], in assay [2], in assay [3], in assay [4] and in [5] was inactive.

On to `Cc1ccc(S(=O)(=O)OCC(F)(F)C(F)(F)C(F)(F)C(F)(F)C(F)(F)C(F)F)cc1`, for which the outcome in assay [1], in assay [2], in [3], in assay [4], in assay [5] and in assay [6] was inactive. Besides, the result in [7], in assay [8], in assay [9] and in assay [10] was inactive.

For `O=C(O)C(F)(F)C(F)(F)C(F)(F)C(F)(F)C(F)(F)C(F)(F)C(F)(F)C(F)(F)C(F)(F)C(F)(F)C(F)(F)C(F)(F)C(F)(F)F`, the outcome in assay [1], in [2], in [3], in assay [4], in assay [5] and in assay [6] was inactive. For the same compound, the result in [7], in assay [8], in assay [9] and in assay [10] was inactive. In addition, the AC50 in assay [9] is 5.22 µM (active).

Regarding `OCC(F)(F)C(F)(F)C(F)(F)F`, the result in assay [1], in [2], in assay [3], in [4], in assay [5] and in [6] was inactive. The outcome in assay [7], in assay [8], in assay [9] and in assay [10] was inactive.

Consider `O=C(O)C(F)(OC(F)(F)C(F)(OC(F)(F)C(F)(OC(F)(F)C(F)(F)C(F)(F)F)C(F)(F)F)C(F)(F)F)C(F)(F)F` (configuration not stated), for which the result in [1], in assay [2], in assay [3], in assay [4], in assay [5] and in assay [6] was inactive. Moreover, the outcome in [7], in [8], in assay [9] and in assay [10] was inactive.

As to `C#C[C@]1(O)CC[C@H]2[C@@H]3CCc4cc(OC)ccc4[C@H]3CC[C@@]21C`, the AC50 in assay [1] was 20 µM (active). In addition, the outcome in assay [3], in assay [4] and in assay [5] was inactive.

Turning to `O=C(CC(=O)C(F)(F)C(F)(F)F)C(F)(F)F`, the AC50 in assay [1] is 20.8 µM (active). The result in assay [1], in [3], in assay [4], in assay [5], in assay [6] and in assay [7] was inactive. Besides, the result in [8], in assay [9] and in [10] was inactive.

For the compound `CO[Si](OC)(c1ccccc1)c1ccccc1`, the result in assay [1], in [3], in assay [4] and in assay [5] was inactive. Also, the half-maximal activity concentration (AC50) in assay [2] was 30.8 µM (active).

With `C=C(C)C(=O)OCC(F)(F)C(F)(F)C(F)(F)F`, the outcome in [1], in assay [2], in assay [3], in [4], in [5] and in assay [6] was inactive. Also, the result in [7], in assay [8], in [9] and in [10] was inactive.
